Counter-ions that a name gives are not always drawn. ± gives the uncertainty stated by the source.

The experiment deals with NCC-MFS5-C1. In words: cell viability relative to DMSO control; higher = less growth inhibition. The note with it: 10 µM; treatment time: 3 days. Here is the method:
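NCC-MFS5-C1 myxofibrosarcoma cells (1x10^4 per well, 384-well) were treated on day 2 with 10 µM of each drug. On day 5, viability was read by CCK-8 absorbance at 450 nm and normalised to the DMSO control (%), n = 2.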
As for `COc1cc2ncnc(Nc3ccc(F)c(Cl)c3)c2cc1NC(=O)/C=C/CN1CCCCC1`, the cell viability was 82.9 ± 3.8%.
Next, `CN(Cc1cnc2nc(N)nc(N)c2n1)c1ccc(C(=O)N[C@@H](CCC(=O)O)C(=O)O)cc1` [Methotrexate]: 80.2 ± 3.6%; `COc1cc2c(Oc3ccc(NC(=O)C4(C(=O)Nc5ccc(F)cc5)CC4)cc3F)ccnc2cc1OCCCN1CCOCC1`: 7.35 ± 2%.
Turning to `COc1c2ccoc2cc2oc(=O)ccc12` [Bergapten], the cell viability stood at 105 ± 18%.
As for `CCN(CC)CCNC(=O)c1c(C)[nH]c(/C=C2\C(=O)Nc3ccc(F)cc32)c1C` [Sunitinib], the figure is 67.9 ± 9.6%.
`CO[C@H]1C[C@@H]2CC[C@@H](C)[C@@](O)(O2)C(=O)C(=O)N2CCCC[C@H]2C(=O)O[C@H]([C@H](C)C[C@@H]2CC[C@@H](OCCO)[C@H](OC)C2)CC(=O)[C@H](C)/C=C(\C)[C@@H](O)[C@@H](OC)C(=O)[C@H](C)C[C@H](C)/C=C/C=C/C=C/1C` [Everolimus (RAD001)]: the cell viability came to 64.9 ± 4.7%.
As for `NC(=O)NO` [Hydroxyurea], the cell viability came out at 71.3 ± 11%.
`COc1c2occc2cc2ccc(=O)oc12` [Methoxsalen]: the cell viability was found to be 116 ± 22%.
For the molecule `COC(=O)c1ccc2c(C(=Nc3ccc(N(C)C(=O)CN4CCN(C)CC4)cc3)c3ccccc3)c(O)[nH]c2c1` [Nintedanib (BIBF 1120)], the cell viability came out at 39.1 ± 0.64%.
As to `CC(=O)O[C@H]1C(=O)[C@@]2(C)[C@H]([C@H](OC(=O)c3ccccc3)[C@]3(O)C[C@H](OC(=O)[C@H](O)[C@@H](NC(=O)c4ccccc4)c4ccccc4)C(C)=C1C3(C)C)[C@]1(OC(C)=O)CO[C@@H]1C[C@@H]2O` [Paclitaxel], the cell viability was determined as 53.9 ± 3.3%.
On to `CNC(=O)c1ccc(-c2cnc3ncc(Cc4ccc5ncccc5c4)n3n2)cc1F`, for which the cell viability was 80.9 ± 7.9%.
`CCC(C)n1ncn(-c2ccc(N3CCN(c4ccc(OCC5COC(Cn6cncn6)(c6ccc(Cl)cc6Cl)O5)cc4)CC3)cc2)c1=O` (stereo unspecified) [Itraconazole]: the cell viability is 77.7 ± 15%.
Next, `C[C@]12CC[C@@H]3c4ccc(O)cc4C[C@@H](CCCCCCCCC[S+]([O-])CCCC(F)(F)C(F)(F)F)[C@H]3[C@@H]1CC[C@@H]2O` (stereo partly specified) [Fulvestrant]: 74.38 ± 0.27%; `Clc1ccc(C(c2ccccc2Cl)C(Cl)Cl)cc1` (stereo unspecified) [Mitotane]: 76.1 ± 3.1%.
Turning to `C[C@@H]1CCN(C(=O)CC#N)C[C@@H]1N(C)c1ncnc2[nH]ccc12`, the cell viability was found to be 79.5 ± 2.5%.
Turning to `Nc1nc(F)nc2c1ncn2[C@@H]1O[C@H](CO)[C@@H](O)[C@@H]1O` [Fludarabine], the cell viability is 96.3 ± 7.3%.
For the molecule `COc1cc2nccc(Oc3ccc(NC(=O)C4(C(=O)Nc5ccc(F)cc5)CC4)cc3)c2cc1OC`, the cell viability worked out at 93.8 ± 6.7%.
`CNC(=O)c1cc(Oc2ccc(NC(=O)Nc3ccc(Cl)c(C(F)(F)F)c3)c(F)c2)ccn1` [Regorafenib (BAY 73-4506)]: the cell viability stood at 85.6 ± 6.8%.
Next, `COc1cc2/c(=N/c3ccc(Br)cc3F)nc[nH]c2cc1OCC1CCN(C)CC1` [Vandetanib (ZD6474)]: 52.5 ± 2.8%; `CN(CCOc1ccc(CC2SC(=O)NC2=O)cc1)c1ccccn1` (stereo unspecified) [Rosiglitazone]: 88.53 ± 0.85%.
As for `Nc1ncn([C@@H]2O[C@H](CO)[C@@H](O)[C@H]2O)c(=O)n1` [Azacitidine], the cell viability worked out at 104 ± 13%.
Next, `CC1(COc2ccc3c(c2)ncn3-c2ccc3cccc(N4CCC(N)CC4)c3n2)COC1`: 26.1 ± 3.3%; `CC[C@H]1OC(=O)[C@H](C)[C@@H](O[C@H]2C[C@@](C)(OC)[C@@H](O)[C@H](C)O2)[C@H](C)[C@@H](O[C@@H]2O[C@H](C)C[C@H](N(C)C)[C@H]2O)[C@](C)(O)C[C@@H](C)CN(C)[C@H](C)[C@@H](O)[C@]1(C)O` [Azithromycin]: 69.4 ± 0.75%.
`O=C(CCCCCCC(=O)Nc1ccccc1)NO` [Vorinostat (SAHA, MK0683)]: the cell viability amounted to 34.5 ± 7.2%.
Consider `CCCCCCNC(=O)n1cc(F)c(=O)[nH]c1=O` [Carmofur], for which the cell viability was found to be 81.5 ± 1.1%.
Next, `Cc1cccc(N(C)C(=S)Oc2ccc3ccccc3c2)c1` [Tolnaftate]: 103 ± 6.7%; `Nc1cccc2c1C(=O)N(C1CCC(=O)NC1=O)C2=O` (stereo unspecified) [Pomalidomide]: 97.7 ± 6.4%.
`CC1=C(/C=C/C(C)=C/C=C/C(C)=C/C(=O)O)C(C)(C)CCC1` [Tretinoin]: the cell viability was found to be 78.5 ± 4.5%.
Regarding `Nc1nc(Cl)nc2c1ncn2[C@H]1C[C@H](O)[C@@H](CO)O1` [Cladribine], the cell viability worked out at 80 ± 9.5%.
Turning to `C#Cc1cccc(Nc2ncnc3cc(OCCOC)c(OCCOC)cc23)c1` [Erlotinib HCl (OSI-744)], the cell viability was 81.6 ± 1%.
Regarding `S=c1[nH]cnc2nc[nH]c12` [Mercaptopurine (6-MP)], the cell viability is 93.5 ± 3%.
Consider `CN1c2cc(O)c(N=NC(N)=O)cc2CC1S(=O)(=O)O` (stereo unspecified) [Carbazochrome sodium sulfonate (AC-17)], for which the cell viability was determined as 78.6 ± 7.6%.
As for `Cc1ccc(F)c(NC(=O)Nc2ccc(-c3cccc4[nH]nc(N)c34)cc2)c1` [Linifanib (ABT-869)], the cell viability worked out at 46.3 ± 12%.
`CCN1CCN(c2ccc(Nc3cc(N(C)C(=O)Nc4c(Cl)c(OC)cc(OC)c4Cl)ncn3)cc2)CC1`: the cell viability turned out to be 59.8 ± 5.6%.
Take `CN(C)c1nc(N(C)C)nc(N(C)C)n1` [Altretamine]: the cell viability worked out at 103 ± 3.1%.
For the molecule `COC(=O)N[C@H](C(=O)N[C@@H](Cc1ccccc1)[C@@H](O)CN(Cc1ccc(-c2ccccn2)cc1)NC(=O)[C@@H](NC(=O)OC)C(C)(C)C)C(C)(C)C` [Atazanavir Sulfate], the cell viability turned out to be 67.8 ± 13%.

Values taken from the supplement of paper PMC8773631.
